# In PubChem BioAssay (NCATS):
# Records with an inconclusive call do not appear. The source made the active and inactive calls. Calls come from the whole dose curve; as a rule, active = well fitted cell-killing curve with a large enough effect; inconclusive = small, poorly fitted or top-dose-only effect, or effect the other way; inactive = no such curve, though single readings can be large or run the other way.
# Test: Quantitative High-Throughput drug screen in 47 multiple myeloma cell lines against the NCATS MIPE library collection: KMS34_JCRB cell viability assay (AID 1918985); note: nearly all actives have a fitted effect of over 40% in size
# Conditions: KMS34 myeloma viability, CellTiter-Glo ATP luminescence, 48 h; series mostly up to 45.8 µM; viability, percent of control: at the top concentration
# Outline: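 500 cells/well; MIPE 4.0 drugs pin-transferred; 48 h, 37C, 5% CO2. CellTiter-Glo, 5 min RT, luminescence. Controls: DMSO 100%, media 0%.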
# Potency is the fitted concentration of half-maximal effect.
SMILES,Potency,"viability, percent of control"
Nc1cccc2c1C(=O)N(C1CCC(=O)NC1=O)C2=O (configuration not stated),0.0021 µM (active),
CC(C)[C@H](CO)Nc1nc(Nc2cccc(Cl)c2)c2ncn(C(C)C)c2n1,18.7 µM (active),
COc1cc(OC)c(NC(=O)Nc2cc(C)on2)cc1Cl,,110% (inactive)
O=C1c2c(O)cccc2[C@@H]([C@@H]2O[C@H](CO)[C@@H](O)[C@H](O)[C@H]2O)c2cc(CO)cc(O)c21,,125% (inactive)
C[C@@H]1C(=O)O[C@H]2CC34[C@H]5C[C@@H](C(C)(C)C)C36[C@H](OC(=O)[C@@H]6O)O[C@@]4(C(=O)O5)[C@]21O (some centres not stated),,106% (inactive)
CC(C)n1cnc2c(NCCc3ccc(O)cc3)nc(-c3csc4ccccc34)nc21,20.9 µM (active),
CCCNC(=O)[C@H]1O[C@H]1C(=O)N[C@H](C(=O)N1CCC[C@@H]1C(=O)OC)C(C)CC (some centres not stated),4.18 µM (active),
CC(=O)O[C@H]1C[C@@H]2CC[C@H]3[C@H]4C[C@H]([N+]5(C)CCCCC5)[C@@H](OC(C)=O)[C@@]4(C)CC[C@@H]3[C@@]2(C)C[C@H]1[N+]1(C)CCCCC1,,120% (inactive)
NC(=O)c1ncn([C@@H]2O[C@H](CO)[C@@H](O)[C@@H]2O)c1O,,83.8% (inactive)
CC(=O)N1CCN(c2ccc(OCc3nn(C)c(C)c3-c3cccc4c(CCCOc5cccc6ccccc56)c(C(=O)O)n(Cc5cccnc5)c34)cc2)CC1,18.7 µM (active),
C[C@H](CCC(=O)O)[C@H]1CC[C@H]2[C@@H]3[C@H](O)C[C@@H]4C[C@H](O)CC[C@]4(C)[C@@H]3CC[C@]12C,,118% (inactive)
CN(C)CC(=O)N1CCC(c2ccc(NC(=O)c3ncc(C#N)[nH]3)c(C3=CCCCC3)c2)CC1,,76.4% (inactive)
CNC(=O)c1cccc(-c2ccc3c(N4CCOC[C@H]4C)nc(N4CCOC[C@H]4C)nc3n2)c1,0.059 µM (active),
COc1cc(C[C@@H](CO)[C@H](CO)Cc2ccc(O)c(OC)c2)ccc1O,,114% (inactive)
COC(=O)[C@@H]1CC2=CC(=O)CC[C@]2(C)[C@@]23O[C@@H]2C[C@@]2(C)[C@H](CC[C@@]24CCC(=O)O4)[C@@H]13,,114% (inactive)
COC1=C(OC)C(=O)C(CC=C(C)CCC=C(C)CCC=C(C)CCC=C(C)CCC=C(C)CCC=C(C)CCC=C(C)CCC=C(C)CCC=C(C)CCC=C(C)C)=C(C)C1=O,,119% (inactive)
C[C@H]1COc2c(N3CCN(C)CC3)c(F)cc3c(=O)c(C(=O)O)cn1c23,,103% (inactive)
